The structures appear in SMILES notation. Compounds without any hit were thinned out: in the full panel of roughly 79,000, 15% have a hit. A number with no mark means an inactive call. Active and inactive are the calls of the source. Rule as the data show it: active = growth inhibition above about 70%; inactive = the rest.

Assay [1] in a line: NCI Yeast Anticancer Drug Screen. Data for the rad50 strain (AID 155).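 Also: 0% = growth of vehicle-only cultures of the same strain.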 Conditions: S. cerevisiae rad50 strain growth inhibition, hits give high values. Summed up:
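DNA repair mutant yeast, compound exposure, growth read-out; inhibition is taken relative to vehicle.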

The nature of assay [2]: NCI Yeast Anticancer Drug Screen. Data for the mec2-1 strain (AID 157). Conditions: S. cerevisiae mec2-1 strain, hits give high values. The method in brief:
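mec2-1 yeast strain, carrying an alteration in DNA damage repair or cell cycle control, was exposed to compounds; growth inhibition was measured relative to vehicle-treated controls.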

Assay [3] in a line: NCI Yeast Anticancer Drug Screen. Data for the sgs1 mgt1 strain (AID 161).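 Also: 0% = growth of cultures given vehicle only.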 Particulars: S. cerevisiae sgs1 mgt1 strain, hits give high values. Summed up: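 This yeast growth screen uses a strain with defined DNA-repair lesions; compound-treated growth is compared with vehicle-treated growth.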
The nature of assay [4]: NCI Yeast Anticancer Drug Screen. Data for the cln2 rad14 strain (AID 165).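 Also: 0% = growth equal to vehicle treated cultures.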 Conditions: S. cerevisiae cln2 rad14 strain, hits give high values. The method in brief:
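Yeast carrying cln2 and rad14 alterations (cell cycle control and DNA damage repair) were exposed to compounds. Growth inhibition was measured against vehicle-treated controls.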

Assay [5] can be described thus: NCI Yeast Anticancer Drug Screen. Data for the bub3 strain (AID 167). Particulars: S. cerevisiae bub3 mutant strain, hits give high values. Summed up: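 In this screen, a yeast mutant lacking normal mitotic checkpoint function is challenged with compound. Relative growth versus vehicle gives the inhibition value.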
The nature of assay [6]: NCI Yeast Anticancer Drug Screen. Data for the mlh1 rad18 strain (AID 175). Conditions: S. cerevisiae mlh1 rad18 strain growth inhibition, hits give high values. The method in brief:
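Growth inhibition of the yeast strain was measured after compound exposure and expressed relative to vehicle-treated controls. The strain carries defined defects in DNA damage repair.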

Setting [7] is: at 5.0 µM (retest, dose inferred, filed as 0.5).
Where [8] appears, read: at 50.0 µM (retest, dose inferred, filed as 5.0).

As to `CCCCC(CSC#N)SC#N` (configuration not stated), the growth inhibition is 14% in assay [1] (setting [7]); 98% (active) in assay [1] (setting [8]); 99% (active) in assay [1] (at 50.0 µM); 14% in assay [2] (setting [7]); 98% (active) in assay [2] (setting [8]); 98.3% (active) in assay [2] (at 50.0 µM). Also, the growth inhibition is 12% in assay [3] (setting [7]); 97% (active) in assay [3] (setting [8]); 97.2% (active) in assay [3] (at 50.0 µM); 3% in assay [4] (setting [7]); 95% (active) in assay [4] (setting [8]); 97.2% (active) in assay [4] (at 50.0 µM). For the same molecule, the growth inhibition is 16% in assay [5] (setting [7]); 97% (active) in assay [5] (setting [8]); 98% (active) in assay [5] (at 50.0 µM); 24% in assay [6] (setting [7]); 98% (active) in assay [6] (setting [8]); 98.3% (active) in assay [6] (at 50.0 µM).

Regarding `O=C1c2ccccc2C(=O)[C@@]23O[C@@]12C1(Oc2cccc4cccc(c24)O1)[C@@H]1O[C@@H]1[C@@H]3O`, the growth inhibition was 79% (active) in assay [1] (setting [7]); 98% (active) in assay [1] (setting [8]); 88.1% (active) in assay [1] (at 50.0 µM); 84% (active) in assay [2] (setting [7]); 99% (active) in assay [2] (setting [8]); 91% (active) in assay [2] (at 50.0 µM). Also, the growth inhibition is 62% in assay [3] (setting [7]); 99% (active) in assay [3] (setting [8]); 91.2% (active) in assay [3] (at 50.0 µM); 48% in assay [4] (setting [7]); 98% (active) in assay [4] (setting [8]); 88.7% (active) in assay [4] (at 50.0 µM). In addition, the growth inhibition was 56% in assay [5] (setting [7]); 99% (active) in assay [5] (setting [8]); 89.5% (active) in assay [5] (at 50.0 µM); 85% (active) in assay [6] (setting [7]); 98% (active) in assay [6] (setting [8]); 84.9% (active) in assay [6] (at 50.0 µM).

As for `COc1ccc2c(c1)CCCN2CCCCCCCCCN1CCCCC1`, the growth inhibition in assay [1] (setting [7]) was 31%; in assay [1] (setting [8]), 36%; in assay [1] (at 50.0 µM), 62%; in assay [2] (setting [7]), 27%; in assay [2] (setting [8]), 53%; in assay [2] (at 50.0 µM), 57.9%. Besides, the growth inhibition is 45% in assay [3] (setting [7]); 81% (active) in assay [3] (setting [8]); 82.8% (active) in assay [3] (at 50.0 µM); 35% in assay [4] (setting [7]); 44% in assay [4] (setting [8]); 42.4% in assay [4] (at 50.0 µM). For the same molecule, the growth inhibition in assay [5] (setting [7]) is 45%; in assay [5] (setting [8]) it was 76% (active); in assay [5] (at 50.0 µM), 79.6% (active); in assay [6] (setting [7]) it was 47%; in assay [6] (setting [8]) it was 63%; in assay [6] (at 50.0 µM) it was 69%.

For `Clc1ccc(-c2nnn3ccccc23)cc1`, the growth inhibition in assay [1] (setting [7]) was 4%; in assay [1] (setting [8]), 8%; in assay [1] (at 50.0 µM), 95.3% (active); in assay [2] (setting [7]), 12%; in assay [2] (setting [8]), 9%; in assay [2] (at 50.0 µM), 93.5% (active). For the same molecule, the growth inhibition was -3% in assay [3] (setting [7]); 12% in assay [3] (setting [8]); 95.8% (active) in assay [3] (at 50.0 µM); 4% in assay [4] (setting [7]); 10% in assay [4] (setting [8]); 28.6% in assay [4] (at 50.0 µM). Moreover, the growth inhibition in assay [5] (setting [7]) was 2%; in assay [5] (setting [8]), 5%; in assay [5] (at 50.0 µM) it was 91.7% (active); in assay [6] (setting [7]), 13%; in assay [6] (setting [8]), 51%; in assay [6] (at 50.0 µM), 94.1% (active).

Consider `O=S(=O)(O)C(O)c1ccc2ccc3cccc4ccc1c2c34` (configuration not stated), for which the growth inhibition in assay [1] (setting [7]) was 12%; in assay [1] (setting [8]), 95% (active); in assay [1] (at 50.0 µM), 94.4% (active); in assay [2] (setting [7]), -2%; in assay [2] (setting [8]), 96% (active); in assay [2] (at 50.0 µM) it was 95.3% (active). The growth inhibition was 4% in assay [3] (setting [7]); 92% (active) in assay [3] (setting [8]); 67.8% in assay [3] (at 50.0 µM); -4% in assay [4] (setting [7]); 84% (active) in assay [4] (setting [8]); 77.5% (active) in assay [4] (at 50.0 µM). For the same molecule, the growth inhibition in assay [5] (setting [7]) was -3%; in assay [5] (setting [8]), 94% (active); in assay [5] (at 50.0 µM) it was 97.5% (active); in assay [6] (setting [7]), 3%; in assay [6] (setting [8]), 95% (active); in assay [6] (at 50.0 µM) it was 97% (active).

`CCN(CC)CCOc1c(I)cc(I)cc1I`: the growth inhibition was 2% in assay [1] (setting [7]); 98% (active) in assay [1] (setting [8]); 84.3% (active) in assay [1] (at 50.0 µM); 0% in assay [2] (setting [7]); 98% (active) in assay [2] (setting [8]); 82.4% (active) in assay [2] (at 50.0 µM). The growth inhibition in assay [3] (setting [7]) was 12%; in assay [3] (setting [8]), 99% (active); in assay [3] (at 50.0 µM), 96.5% (active); in assay [4] (setting [7]), 7%; in assay [4] (setting [8]) it was 98% (active); in assay [4] (at 50.0 µM), 98.2% (active). Moreover, the growth inhibition in assay [5] (setting [7]) was 6%; in assay [5] (setting [8]), 98% (active); in assay [5] (at 50.0 µM), 84.8% (active); in assay [6] (setting [7]) it was 1%; in assay [6] (setting [8]) it was 99% (active); in assay [6] (at 50.0 µM), 99.2% (active).

On to `COc1ccc(-c2c(CO)cc(OC)c(OC)c2OC)c(CO)c1`, for which the growth inhibition in assay [1] (setting [7]) is -1%; in assay [1] (setting [8]), 6%; in assay [1] (at 50.0 µM), 93.5% (active); in assay [2] (setting [7]), -9%; in assay [2] (setting [8]), 21%; in assay [2] (at 50.0 µM), 98.8% (active). The growth inhibition is -5% in assay [3] (setting [7]); 22% in assay [3] (setting [8]); 64.5% in assay [3] (at 50.0 µM); -2% in assay [4] (setting [7]); 10% in assay [4] (setting [8]); 98% (active) in assay [4] (at 50.0 µM). Also, the growth inhibition is 1% in assay [5] (setting [7]); 43% in assay [5] (setting [8]); 98.7% (active) in assay [5] (at 50.0 µM); 13% in assay [6] (setting [7]); 41% in assay [6] (setting [8]); 99% (active) in assay [6] (at 50.0 µM).

`COc1ccc(NC(=S)N/N=C/c2cccc(C)n2)cc1`: the growth inhibition in assay [1] (setting [7]) is 8%; in assay [1] (setting [8]) it was 98% (active); in assay [1] (at 50.0 µM), 67.4%; in assay [2] (setting [7]) it was 0%; in assay [2] (setting [8]), 94% (active); in assay [2] (at 50.0 µM), 82.5% (active). The growth inhibition was 13% in assay [3] (setting [7]); 90% (active) in assay [3] (setting [8]); 86.5% (active) in assay [3] (at 50.0 µM); 23% in assay [4] (setting [7]); 88% (active) in assay [4] (setting [8]); 83.3% (active) in assay [4] (at 50.0 µM). Moreover, the growth inhibition in assay [5] (setting [7]) was -22%; in assay [5] (setting [8]), 85% (active); in assay [5] (at 50.0 µM) it was 85.9% (active); in assay [6] (setting [7]), 10%; in assay [6] (setting [8]), 95% (active); in assay [6] (at 50.0 µM), 89.4% (active).

`CCN(CC)c1cccc(OC(=O)Nc2cccc(C(F)(F)F)c2)c1`: the growth inhibition in assay [1] (setting [7]) is 50%; in assay [1] (setting [8]) it was 73% (active); in assay [1] (at 50.0 µM), 84% (active); in assay [2] (setting [7]), 37%; in assay [2] (setting [8]), 73% (active); in assay [2] (at 50.0 µM), 81.2% (active). Further, the growth inhibition in assay [3] (setting [7]) is 42%; in assay [3] (setting [8]), 80% (active); in assay [3] (at 50.0 µM) it was 83.8% (active); in assay [4] (setting [7]), 28%; in assay [4] (setting [8]) it was 64%; in assay [4] (at 50.0 µM) it was 82.9% (active). Also, the growth inhibition in assay [5] (setting [7]) is 42%; in assay [5] (setting [8]), 79% (active); in assay [5] (at 50.0 µM) it was 87.6% (active); in assay [6] (setting [7]), 44%; in assay [6] (setting [8]), 88% (active); in assay [6] (at 50.0 µM), 83.4% (active).

These data come from PubChem BioAssay (NCI).
